Assay outcomes from PubChem.
Sampled rows, rich in hits. Any-hit rate of the full collection: about 12%.
ROMK mod = modulators of human ROMK potassium channel. P48048. Tet-inducible ROMK, thallium flux fluorescence; actives lie on both sides. B-score at 10 µM. hit rate 2% among 130,000;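 active = signal ratio slope over the read window, or its plate-corrected B-score, at least 3 SD from the plate mean, either direction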;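 note: B-score of the F/F0 ratio slope over 7 to 12 s after thallium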
Target sequence (P48048 whole entry, looked up): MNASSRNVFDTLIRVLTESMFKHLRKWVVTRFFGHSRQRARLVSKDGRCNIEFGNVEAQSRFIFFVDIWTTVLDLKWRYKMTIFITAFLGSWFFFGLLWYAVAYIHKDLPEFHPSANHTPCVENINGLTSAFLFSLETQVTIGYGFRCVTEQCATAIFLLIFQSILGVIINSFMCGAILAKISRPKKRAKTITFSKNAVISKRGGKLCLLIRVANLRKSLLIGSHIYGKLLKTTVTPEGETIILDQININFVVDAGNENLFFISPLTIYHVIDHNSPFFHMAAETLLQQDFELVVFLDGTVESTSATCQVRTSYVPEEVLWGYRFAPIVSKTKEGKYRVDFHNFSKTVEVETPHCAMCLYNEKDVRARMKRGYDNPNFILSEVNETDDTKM
Calpain2 inh = blocks pig calpain II enzyme activity | purified calpain II, fluorogenic peptide substrate, 30 min | inhibition, % at 16 µM | hit rate 0.37% among 220,000 | AID 1236;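 active = inhibition above about 50%, limit read from the data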
WT yeast gro inh = growth inhibition of WT yeast, mitochondrial fusion screen; mitochondrial fusion phenotypic screen, WT strain; inhibition, % at 10 µM; AID 1362; hit rate 2.1% among 190,000; in the data active = inhibition above about 58%; tested in S. cerevisiae
L major viab = inhibitors of Leishmania major promastigote growth; Leishmania major promastigotes, resazurin fluorescence viability; inhibition, % at 10 µM; hit rate 9% among 200,000; AID 1063; in the data active = inhibition above about 50%;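 note: promastigotes grown with compound for 44 hours at 28 °C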
KCC2 mod = modulators of human KCC2 chloride dependent transport. Q9H2X9. AID 1456. hit rate 2.2% among 190,000. B-score of Tl+ flux slope (higher = more flux/activation; lower = inhibition) at 10 µM. KCC2 cells, thallium flux FluoZin-2 fluorescence;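 active = thallium flux slope and its plate-corrected score both differing from the plate sample mean at a set confidence after two filtering rounds, in either direction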;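 note: slope of fluorescence scaled to starting intensity during 10 to 20 s after thallium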
Active calls of the source: *; i = inactive; nt = no result shown.

SMILES	ROMK mod	Calpain2 inh	WT yeast gro inh	L major viab	KCC2 mod
CNC(=O)c1nn(-c2ccccc2)ccc1=O	nt	12	9	-8	0.063
O=C(CN1CCN(C(=O)c2c(F)cccc2F)CC1)Nc1ccccc1F	-0.69	16	0	-6	0.6
Oc1ccc(N=Nc2nc(-c3ccccc3)c(-c3ccccc3)[nH]2)cc1	nt	-5	92*	96*	-1.3
CCNC(=O)COC(=O)c1[nH]c(C)c(C(=O)OC)c1C	0.55	-26	-9	-2	-0.39
CN(C)S(=O)(=O)c1cccc(NC(=O)Cc2ccc(Cl)cc2)c1	nt	13	11	67*	-1.7
COCCN(C(=S)Nc1c(C)cccc1C)C(C)c1cccs1 (stereo not given)	-0.41	-13	38	56*	-0.0076
Cn1c(=O)n(C)c2cc(NC(=O)c3cccc([N+](=O)[O-])c3)c(Br)cc21	1.2	-22	2	60*	0.92
CCc1cccc(N=c2c([N+](=O)[O-])nn(-c3ccc4c(c3)OCCO4)n2O)c1	-0.62	14	38	91*	1.3
CCOC(=O)c1c(NC(=O)c2ccc(C)cc2)sc2c1CC(C)(C)OC2	0.45	-56	13	61*	0.092
Cc1ccc2nc(NC(=O)CCNS(=O)(=O)c3ccc(Br)s3)sc2c1	nt	20	20	98*	-0.0087
COCCN1C(=O)c2ccc(C(=O)Nc3nccs3)cc2C1=O	-0.25	0	-10	-8	0.065
C=CCOc1ccc2c(c1)C(=NO)c1cc(OCC=C)ccc1-2	0.077	15	4	96*	nt
CCOC(=O)C(CC)(CC)C(=O)/C=C/c1ccc(Br)cc1	nt	6	61*	83*	nt
CC(C)(C)C1CCC(OCC(O)CN2CCCC2)CC1 (stereo not given)	-0.92	14	8	100*	1.1
Cc1ccc(-c2nc(NCC3CCCO3)sc2C)cc1 (stereo not given)	-2.3	-11	30	-4	-0.47
O=C(CN1CC[n+]2c(-c3cccs3)csc21)c1ccc(-c2ccccc2)cc1	-5.6*	58*	69*	30	3.2*
CCOC(=O)c1c(-c2ccccc2)nc2cc(C)ccn12	nt	-23	27	26	0.43
COc1ccccc1NC(=O)CN(Cc1ccco1)C(=O)c1cc2ccccc2o1	-1.4	-3	-1	-1	-2
Cc1ccc(C(=O)OCC(=O)Nc2c(Cl)cc(S(N)(=O)=O)cc2Cl)o1	nt	-2	nt	nt	1.9
N#Cc1ccc(C(=O)Nc2nnc(-c3cccs3)o2)cc1	nt	4	11	98*	6.7*
CCc1cc(=O)oc2c(C)c(OCC(=O)N3CCCc4ccccc43)ccc12	-0.55	30	-4	89*	nt
Cc1cccc(-n2nc([N+](=O)[O-])c(=NCc3cccnc3)n2O)c1	0.45	19	-19	82*	nt
COc1cc(C(=O)NC2CCCCC2)ccc1OCc1ccc(Cl)cc1Cl	nt	-350	10	74*	0
CC1CCCC(C)N1C(=O)CSc1nnc(CSc2ncccn2)n1C (stereo not given)	nt	4	-11	-4	0.58
OCCN1CCN(CC(O)COc2ccc3ccccc3c2)CC1 (stereo not given)	nt	-17	-11	91*	0.38
SMILES	ROMK mod	Calpain2 inh	WT yeast gro inh	L major viab	KCC2 mod
Cc1cc(Cl)ccc1OCC(=O)N1CCCN(C(=O)COc2ccc(Cl)cc2C)CC1	-1.3	17	73*	92*	-1.8
Cc1c(N2C(=O)/C(=C3\C(=O)N(CC(=O)O)c4ccccc43)SC2=S)c(=O)n(-c2ccccc2)n1C	nt	9	nt	nt	-0.044
CCn1c(O)c(N=NC(=O)CNc2ccc(C)cc2)c2ccccc21	-0.85	1	14	2	1.6
COc1ccccc1N1CCN(C(=O)c2cc(N3C(=O)C4C5CCC(C5)C4C3=O)ccc2Cl)CC1 (stereo not given)	-3.1	-17	-32	89*	0.32
COc1ccc(S(=O)(=O)Nc2cccc(F)c2)cc1C	-0.82	8	18	65*	-0.36
CCCN1C(=O)/C(=C/c2ccc(N3CCCC3)c(C)c2)NC1=S	nt	21	69*	42	i
FC(F)(F)c1cccc(NC(=S)NNC(=S)NCc2ccccc2)c1	nt	-4	9	1	1.7
CCCN(Cc1ccccc1)C(=S)NC(=O)c1ccccc1[N+](=O)[O-]	4.5*	0	34	-9	70*
CC(=O)N1CCCc2cc(S(=O)(=O)N(CC(C)C)CC(C)C)ccc21	nt	-19	-8	85*	-0.14
COc1ccccc1/C=C/C(=O)c1ccc(NC(C)=O)cc1	-0.24	6	23	100*	-0.89
Cc1ccccc1Cn1nc(C)c(NC(=O)c2noc3c2CC(C(C)(C)C)CC3)c1C (stereo not given)	-0.37	-3	18	42	nt
O=c1[nH]c(CN2CCN(S(=O)(=O)c3ccc(Cl)cc3)CC2)nc2cc(Cl)ccc12	nt	26	15	7	0.18
COc1ccccc1N1CCN(C(=O)CSc2ccccc2)CC1	-0.11	-59	-11	3	-0.96
Cc1cnc(CN(C)Cc2nc(Cc3cccc(C(F)(F)F)c3)no2)[nH]1	0.19	-8	31	1	0.24
COc1ccc(N(CC(=O)Nc2ccc(C(N)=O)cc2)S(=O)(=O)c2ccc(C)c([N+](=O)[O-])c2)cc1	0.019	-37	-18	-5	-1.1
Cc1cc(C)c(C(=O)Cn2nc(C)c([N+](=O)[O-])c2C)cc1C	0.47	-3	-16	-1	0.13
c1ccc(Oc2cccc(OCCCCN3CCCC3)c2)cc1	-2.2	6	27	99*	0.13
O=S(=O)(Cc1ccccc1)N1CCN(C2Cc3ccccc3C2)CC1	-0.6	-4	6	52*	nt
C=CCc1cccc(/C=N/NC(=O)C(C)Nc2ccc(C)cc2)c1O (stereo not given)	nt	-9	6	29	0.1
Cc1[nH]c2ccccc2c1/C=N/Nc1nncn1N	-0.4	-19	-6	10	0.15
O=C(NC(=S)N1CCN(c2ccc(O)cc2)CC1)c1cccs1	nt	1	nt	nt	2.8
COC(=O)c1c(S(=O)(=O)NCc2ccccc2)sc(C(=O)O)c1C	2	-35	7	-8	nt
O=[N+]([O-])c1ccc(-n2nnnc2-c2ccccc2)c([N+](=O)[O-])c1	0.56	25	30	100*	1.8
COC(=O)c1ccc(OC)c(CSc2nnc(COc3ccc(Cl)cc3)o2)c1	nt	51*	50	-1	-0.87
COCCNCCOc1ccc(C)cc1[N+](=O)[O-]	0.68	1	13	1	-0.8
SMILES	ROMK mod	Calpain2 inh	WT yeast gro inh	L major viab	KCC2 mod
O=C(CCSc1ccccc1)Nc1nnc(-c2cccs2)o1	nt	9	7	-8	2.6
COC(=O)c1cc(=O)n2c(sc3ccccc32)c1C#N	nt	-166	nt	nt	-0.05
Cc1c(NC(=O)c2nn3c(c2Br)NC(c2ccccc2)CC3C(F)(F)F)c(=O)n(-c2ccccc2)n1C (stereo not given)	0.21	8	-19	-2	0.18
CCOC(=O)CSc1nc(C)c2ccc(C)cc2n1	nt	-5	2	-1	0.01
COc1ccc(OC)c(NS(=O)(=O)c2cc(OC)ccc2OC)c1	nt	-15	-1	87*	-0.097
O=C(CN(c1ccc(F)cc1)S(=O)(=O)c1ccc2c(c1)OCCO2)NCc1ccncc1	nt	18	-26	92*	-0.41
O=C(c1ccccc1F)N1CCN(CC2CC3C=CC2C3)CC1 (stereo not given)	nt	10	38	59*	-1
Cc1nc2ccccc2nc1OCC(=O)Nc1ccc2ccccc2c1	0.27	18	4	59*	-0.077
